Data: the supplement of paper PMC12636033
± gives the standard deviation of the averaged measurements. In all, about 33,000 sequences were measured (“E-score (rank enrichment, -0.5 to 0.5)”: median about -0.0075, highest 2% from about 0.23 on). This is one part of a sample in which the highest values are shown more often than they occur.

tested on: WT Max(13-93) synthetic (M65Nle); assay: PBM 8-mer E-score (E-score (rank enrichment, -0.5 to 0.5)); higher = stronger preferential binding
Experimental: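 Protein binding microarray (universal PBM chip covering all 10-mers in fixed probe flanks) with chemically synthesized human Max(13-93) bHLH-LZ analogs (not full-length Max) bearing noncanonical residues (hArg, Tha, Aib, Nle at 65) and aromatic Cys staples. Read-out per 8-mer (and its reverse complement): E-score (rank-based enrichment, -0.5 to 0.5) and Z-score of median probe intensity.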

Row | Sequence | PBM 8-mer E-score
1 | TCGGCACA | -0.0668 ± 0.093
2 | CTTTTTGC | 0.046 ± 0.063
3 | ATCATTGC | 0.0872 ± 0.064
4 | AATAATAG | 0.14 ± 0.12
5 | CTGATCCA | 0.0725 ± 0.042
6 | ACGCACGA | 0.143 ± 0.032
7 | ACAAGCCA | -0.0302 ± 0.081
8 | CTCATAGA | -0.0903 ± 0.024
9 | AAACACGA | 0.19 ± 0.11
10 | ATCATGTG | 0.264 ± 0.022
11 | CCAACTTC | 0.0001 ± 0.0037
12 | AAAAATGA | 0.2619 ± 0.0016
13 | ACGTAAAG | 0.281 ± 0.033
14 | ATATCGGG | 0.19 ± 0.03
15 | ACTAGACT | 0.0207 ± 0.063
16 | TTATTGAA | 0.254 ± 0.0091
17 | TTAAATAA | 0.12 ± 0.035
18 | ACAATGAC | 0.0383 ± 0.055
19 | GACGTCGC | -0.091 ± 0.13
20 | AATCCTCT | 0.079 ± 0.071
21 | AAAGCATA | 0.211 ± 0.026
22 | AGAAGTAG | 0.0117 ± 0.017

Row | Sequence | PBM 8-mer E-score
23 | ACATATGT | 0.265 ± 0.11
24 | GCCGAAGC | -0.212 ± 0.034
25 | AATTAAAC | 0.218 ± 0.018
26 | ATACAAAA | 0.265 ± 0.02
27 | ATTAAGTA | 0.259 ± 0.051
28 | CCACGCGA | 0.0546 ± 0.083
29 | CGATAAAA | 0.0372 ± 0.13
30 | CGTAAGCC | 0.0338 ± 0.0056
31 | ATAACACC | 0.106 ± 0.076
32 | AGCACAAT | 0.0982 ± 0.029
33 | AGTTGTGG | 0.00744 ± 0.15
34 | CCTTTTTA | 0.171 ± 0.029
35 | GTTTCCAA | 0.0481 ± 0.061
36 | AAAATCAA | 0.0163 ± 0.098
37 | ACGTGTCT | 0.363 ± 0.00056
38 | ACCTGTCT | 0.0145 ± 0.064
39 | GCACGCGC | 0.171 ± 0.025
40 | TATGCTGA | -0.0828 ± 0.1
41 | ACACGCTG | 0.0854 ± 0.074
42 | AAAAATAT | 0.256 ± 0.017
43 | CTTGCAGC | -0.155 ± 0.06
44 | ATGTTTAC | 0.243 ± 0.0084

Row | Sequence | PBM 8-mer E-score
45 | GACGACAA | 0.0432 ± 0.014
46 | CAATGGTA | 0.15 ± 0.041
47 | CAGCGTAG | 0.0168 ± 0.0028
48 | GTCGGAGA | -0.0989 ± 0.0099
49 | ACGTGTCC | 0.243 ± 0.037
50 | AACAAATA | 0.235 ± 0.039
51 | CGCATGCA | 0.175 ± 0.029
52 | CAGGATAC | -0.144 ± 0.019
53 | AGGCACAC | -0.00413 ± 0.014
54 | ACGCATCC | 0.00574 ± 0.012
55 | CATCATTC | -0.011 ± 0.044
56 | GTTGTAGA | -0.101 ± 0.093
57 | TGAGCTCA | -0.206 ± 0.065
58 | AATAATCA | 0.125 ± 0.0096
59 | CTAGCGCC | -0.283 ± 0.024
60 | ATATTGAA | 0.114 ± 0.03
61 | AGGAGGAC | -0.0293 ± 0.04
62 | TCCATTAA | 0.0431 ± 0.0063
63 | AGCTTCTC | 0.118 ± 0.0033
64 | CAAGCATC | 0.00917 ± 0.063
65 | AATTATAC | 0.1451 ± 0.00023
66 | TCTTGGAA | -0.078 ± 0.026

Row | Sequence | PBM 8-mer E-score
67 | AACCCGCC | -0.0368 ± 0.068
68 | AGGGTAGA | -0.0604 ± 0.015
69 | GCACGTGA | 0.4391 ± 0.0016
70 | CAACATGC | 0.119 ± 0.023
71 | CTGCGCAC | 0.0305 ± 0.029
72 | CTCGCGTC | -0.0607 ± 0.017
73 | CATGCTTA | 0.246 ± 0.045
74 | GCCTACAC | -0.0291 ± 0.029
75 | AGTAGCGC | -0.0656 ± 0.04
76 | CCCCTCCA | 0.186 ± 0.16
77 | AGAATCGG | -0.25 ± 0.048
78 | AAATTATA | 0.237 ± 0.0041
79 | TAAAAACA | 0.25 ± 0.0036
80 | GTGAATCA | -0.115 ± 0.022
81 | GTACATAA | 0.236 ± 0.0032
82 | ACCCAGCT | -0.00912 ± 0.022
83 | CATCGAGA | -0.0265 ± 0.036
84 | GATACAGC | 0.0628 ± 0.015
85 | AATGCTTA | 0.194 ± 0.036
86 | CAATGTGA | 0.179 ± 0.0028
87 | ATAACCCG | -0.0972 ± 0.023
